Screen size: about 5,500 compounds; about 2,000 (36%) were called active. Not shown: some 18% with an inconclusive outcome. Rule as the data show it: active = normalized growth mostly below about 0.91 (no sharp cut-off); inconclusive = no clear call, values can overlap the other calls; inactive = mostly above about 0.92. Some of the results follow.
Test: chemical genetic growth profiling, strain panel (AID 1159580);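 also: tested at 20 µM; growth read once vehicle control cultures reached saturation at 30 °C; 1 = growth at the plate median or of vehicle wells; lower values mean less growth of the strain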
Conditions: growth OD
[1] = S. cerevisiae deletion strains, locus YDR150W, strain NUM1, stronger effect = lower value
[2] = S. cerevisiae deletion strains, locus YGR078C, strain PAC10, stronger effect = lower value
[3] = S. cerevisiae deletion strains, locus YMR263W, strain SAP30, stronger effect = lower value
[4] = S. cerevisiae deletion strains, locus YNL153C, strain GIM3, stronger effect = lower value
[5] = S. cerevisiae deletion strains, locus YNL322C, strain KRE1, stronger effect = lower value

Measured: normalized growth

OC(CN1CCN(c2cccc(Cl)c2)CC1)C(c1ccccc1)c1ccccc1 (configuration not stated)
inactive: S. cerevisiae deletion strains, locus YAL040C, strain CLN3, stronger effect = lower value 0.979 | S. cerevisiae deletion strains, locus YCL061C, strain MRC1 (second series), stronger effect = lower value 0.986 | [1] 0.985 | [2] 1.01 | [3] 0.997 | [4] 0.992 | S. cerevisiae deletion strains, locus YNL175C, strain NOP13, stronger effect = lower value 1.09 | S. cerevisiae deletion strains, locus YNL197C, strain WHI3, stronger effect = lower value 0.992 | S. cerevisiae deletion strains, locus YNL224C, strain SQS1, stronger effect = lower value 1.01 | [5] 0.97
active: S. cerevisiae deletion strains, locus YER002W, strain NOP16, stronger effect = lower value 1.19 [resistant] | S. cerevisiae deletion strains, locus YOR083W, strain WHI5 (second series), stronger effect = lower value 1.17 [resistant]

CCOC(=O)N=Nc1c(O)[nH]c2ccc(F)cc12
inactive: S. cerevisiae deletion strains, locus YAL013W, strain DEP1, stronger effect = lower value 1.01 | S. cerevisiae deletion strains, locus YBR229C, strain ROT2, stronger effect = lower value 1.01 | S. cerevisiae deletion strains, locus YDL101C, strain DUN1, stronger effect = lower value 1.01 | [1] 1 | S. cerevisiae deletion strains, locus YEL061C, strain CIN8, stronger effect = lower value 1.02 | [2] 1 | S. cerevisiae deletion strains, locus YGR229C, strain SMI1, stronger effect = lower value 1 | S. cerevisiae deletion strains, locus YHR030C, strain SLT2, stronger effect = lower value 1.06 | S. cerevisiae deletion strains, locus YHR087W, strain rtc3, stronger effect = lower value 1.03 | S. cerevisiae deletion strains, locus YJR043C, strain POL32, stronger effect = lower value 1 | S. cerevisiae deletion strains, locus YJR075W, strain HOC1, stronger effect = lower value 1.02 | S. cerevisiae deletion strains, locus YKL190W, strain CNB1, stronger effect = lower value 1.01 | S. cerevisiae deletion strains, locus YLR039C, strain RIC1, stronger effect = lower value 1.02 | S. cerevisiae deletion strains, locus YLR058C, strain SHM2 (second series), stronger effect = lower value 0.997 | S. cerevisiae deletion strains, locus YLR085C, strain ARP6, stronger effect = lower value 1.01 | S. cerevisiae deletion strains, locus YLR262C, strain YPT6, stronger effect = lower value 1.01 | S. cerevisiae deletion strains, locus YML094W, strain GIM5, stronger effect = lower value 1.05 | S. cerevisiae deletion strains, locus YMR219W, strain ESC1, stronger effect = lower value 0.999 | [3] 0.976 | S. cerevisiae deletion strains, locus YMR307W, strain GAS1, stronger effect = lower value 0.933 | S. cerevisiae deletion strains, locus YNL128W, strain TEP1, stronger effect = lower value 1.02 | [4] 1 | S. cerevisiae deletion strains, locus YNL298W, strain CLA4 (second series), stronger effect = lower value 0.998 | [5] 1.02 | S. cerevisiae deletion strains, locus YNR030W, strain Alg12, stronger effect = lower value 1.01 | S. cerevisiae deletion strains, locus YOL006C, strain TOP1, stronger effect = lower value 1.03 | S. cerevisiae deletion strains, locus YPL055C, strain LGE1, stronger effect = lower value 1.04 | S. cerevisiae deletion strains, locus YPL241C, strain CIN2, stronger effect = lower value 0.889 | S. cerevisiae deletion strains, locus YPR135W, strain CTF4, stronger effect = lower value 1.08 | S. cerevisiae strains, strain wild type, stronger effect = lower value 1

Source: PubChem BioAssay AID1159580 (chemical genetic matrix, 2015)
